An excerpt weighted towards active compounds, which were near 2.5% of everything screened.
PG9 Ab binder: binds the HIV-1 gp120 antibody PG9. inhibition, % at 6.7 µM. TR-FRET gp120-PG9 antibody binding. 0.43% of 360,000 active. AID 624416; in the data active = inhibition above about 8.5%
rCAG binder: molecules binding r(CAG) RNA repeats; r(CAG) RNA repeat, TO-PRO-1 dye displacement fluorescence; inhibition, % at 3 µM; 1.3% of 370,000 active; AID 651821;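 active = inhibition above the plate cutoff, the mean of all test compounds on that plate plus 3 SD, cut at about 35% in these data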;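 also: 0% = DMSO alone and 100% = 100 µM mitoxantrone as full dye displacement; higher means more dye released from RNA so lower well fluorescence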
Granule exo inh: lytic granule exocytosis inhibition | TALL-104 LAMP-1 surface exposure, flow cytometry; cells stimulated with thapsigargin and PMA | inhibition, % at 10 µM | 0.66% of 360,000 active;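 active = inhibition above about 55%, limit read from the data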
ABCB6 inh MLPCN: inhibitors of human ABC transporter ABCB6 | Q9NP58 | K562-ABCB6 porphyrin accumulation, flow cytometry, 1 h; stronger effect = lower value | 0.19% of 360,000 active | fluorescence ratio to DMSO, % at 10 µM;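 active = fluorescence ratio to DMSO below 75%, the collection mean minus 3 SD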;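 also: signal is porphyrin accumulated inside mitochondria; 100% equals median channel fluorescence of DMSO control wells; lower ratio means ABCB6 inhibition with less porphyrin fluorescence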
PG9 bind confirm: confirmation of small molecules binding HIV-1 gp120 antibody PG9. 90% of 1,500 active. shares compounds with PG9 Ab binder. inhibition, % at 6.7 µM. TR-FRET PG9 antibody binding, biochemical; in the data active = inhibition above about 9%
PGV04 Ab binding: counter-screen for PG9 binders: binding control antibody PGV04; shares compounds with PG9 Ab binder; 95% of 1,500 active; inhibition, % at 6.7 µM; TR-FRET PGV04 antibody-gp120 binding, biochemical; AID 651604; in the data active = inhibition above about 9.5%
PG9 bind DR: PG9 antibody binding, dose response | shares compounds with PG9 Ab binder | TR-FRET PG9 antibody-gp120 binding inhibition | IC50, µM | 95 tested, under 10 active | AID 651848; in the data active = IC50 below about 10 µM
PGV04 DR counter: PGV04 binding, dose response counter-screen; TR-FRET binding to control antibody PGV04; AID 651937; shares compounds with PG9 Ab binder; IC50, µM; 20% of 95 active
PG126 DR counter: counter-screen for PG9 binders: binding to control antibody PG126; shares compounds with PG9 Ab binder; TR-FRET binding to antibody PG126, counterscreen; IC50, µM; 20% of 95 active; AID 651939
* = called active by the depositor. Rule as the data show it, unless noted: active = IC50 below about 9 µM; inactive = the rest.

How did COc1ccc(CNc2ccc3c(c2)nc(C)n3C)cc1 do in these assays?
PG9 Ab binder: -4; rCAG binder: -4; Granule exo inh: -1; ABCB6 inh MLPCN: 108

What do the screens show for `Cc1ccc(-c2noc(CCCC(=O)NC3CCCCC3)n2)cc1`?
PG9 Ab binder: -1; rCAG binder: -4; Granule exo inh: 12; ABCB6 inh MLPCN: 95

How did N#Cc1c(-c2ccco2)nc(SCc2ccc(F)cc2)[nH]c1=O do in these assays?
PG9 Ab binder: 33*; rCAG binder: 50*; Granule exo inh: -4; ABCB6 inh MLPCN: 106; PG9 bind confirm: 33*; PGV04 Ab binding: 37*

How did COc1ccc(-c2ccccc2)cc1NC(=O)C1(C)CCN1C(=O)C(C)C (configuration not stated) do in these assays?
PG9 Ab binder: 0; rCAG binder: 0; Granule exo inh: 5; ABCB6 inh MLPCN: 97

Results for CCOC(=O)Cn1c(=O)oc2cc(S(=O)(=O)NCCc3ccc(C)cc3)ccc21 ?
PG9 Ab binder: -2; rCAG binder: 2; Granule exo inh: -2; ABCB6 inh MLPCN: 99

What do the screens show for `CCOC(=O)C1CCN(C(=O)COC(=O)CNC(=O)c2sc3ccccc3c2Cl)CC1`?
PG9 Ab binder: 10*; rCAG binder: 1; Granule exo inh: 2; ABCB6 inh MLPCN: 94; PG9 bind confirm: 12*; PGV04 Ab binding: 16*

How did N#Cc1ccccc1S(=O)(=O)N1CCN(C(=O)[C@@H]2CCCN2C(=O)c2cccs2)CC1 do in these assays?
PG9 Ab binder: 1; rCAG binder: 2; Granule exo inh: -11; ABCB6 inh MLPCN: 100

How did Cc1c(Cl)c(-c2n[nH]c(=S)n2-c2ccc(F)cc2)nn1C do in these assays?
PG9 Ab binder: 10*; rCAG binder: 0; Granule exo inh: -3; ABCB6 inh MLPCN: 100; PG9 bind confirm: 12*; PGV04 Ab binding: 11*; PG9 bind DR: >67; PGV04 DR counter: inactive; PG126 DR counter: inactive

How did COCCNc1nc2sc3c(c2c(=O)n1Cc1ccco1)CCCCC3 do in these assays?
PG9 Ab binder: 8.7*; rCAG binder: -3; Granule exo inh: -2; ABCB6 inh MLPCN: 98; PG9 bind confirm: 10*; PGV04 Ab binding: 11*

What do the screens show for `COCC(=O)Nc1ccc2c(c1)C(=O)N(C)[C@@H]1CC[C@@H](CC(=O)OC)O[C@H]1CO2`?
rCAG binder: 1

How did CN(CC(=O)Nc1ccc(F)cc1)C(=O)CCc1nc2sc3c(c2c(=O)[nH]1)CCCC3 do in these assays?
PG9 Ab binder: 15*; rCAG binder: 17; Granule exo inh: 0; ABCB6 inh MLPCN: 96; PG9 bind confirm: 13*; PGV04 Ab binding: 31*

Results for C/C(=N\NC(=O)c1ccc([N+](=O)[O-])cc1)c1cc2ccccc2oc1=O ?
PG9 Ab binder: -2; rCAG binder: 10; Granule exo inh: -2; ABCB6 inh MLPCN: 89

What do the screens show for `Cc1cc(NC(=O)CSc2nc(C3CC3)nc3sc(C)c(C)c23)no1`?
PG9 Ab binder: 8.9*; rCAG binder: 0; Granule exo inh: -1; ABCB6 inh MLPCN: 100; PG9 bind confirm: 13*; PGV04 Ab binding: 12*; PG9 bind DR: >67; PGV04 DR counter: inactive; PG126 DR counter: inactive

How did CCSc1nnc(NC(=O)CCCOc2ccc(C)cc2)s1 do in these assays?
PG9 Ab binder: 21*; rCAG binder: -4; Granule exo inh: 2; ABCB6 inh MLPCN: 100; PG9 bind confirm: 13*; PGV04 Ab binding: 49*

Results for CCOC(=O)C1=C(CC)Nc2ccccc2N=C1NC(=O)c1cc(S(=O)(=O)N(C)C)ccc1Cl ?
PG9 Ab binder: 1; rCAG binder: 3; Granule exo inh: 1; ABCB6 inh MLPCN: 98

What do the screens show for `COc1ccc(/C(O)=C2/C(=O)C(=O)N(CCN(C)C)C2c2cccnc2)cc1C` (configuration not stated)?
PG9 Ab binder: 13*; rCAG binder: 1; Granule exo inh: 3; ABCB6 inh MLPCN: 93; PG9 bind confirm: 22*; PGV04 Ab binding: 28*

What do the screens show for `CN(C)CCCN1C(=O)C(O)=C(C(=O)c2cc3ccccc3o2)C1c1ccccn1` (configuration not stated)?
PG9 Ab binder: 26*; rCAG binder: 3; Granule exo inh: 1; ABCB6 inh MLPCN: 97; PG9 bind confirm: 40*; PGV04 Ab binding: 51*

How did COc1ccc(Nc2nc3cc(C)ccc3cc2C#N)cc1 do in these assays?
PG9 Ab binder: 11*; rCAG binder: 10; Granule exo inh: 2; ABCB6 inh MLPCN: 151; PG9 bind confirm: 10*; PGV04 Ab binding: 15*

Results for COc1cccc(CNC(=O)[C@H]2CCCN2C(=O)[C@H]2CCCN2C(=O)c2cccc(OC)c2)c1 ?
PG9 Ab binder: 0; rCAG binder: 0

How did O=c1c2ccccc2[nH]c(=S)n1Cc1ccc2c(c1)OCO2 do in these assays?
PG9 Ab binder: 8.6*; rCAG binder: -1; Granule exo inh: -3; ABCB6 inh MLPCN: 94; PG9 bind confirm: 12*; PGV04 Ab binding: 22*

Results for COc1ccc(OC)c(Nc2nc(-c3ccccc3O)nc3ccccc23)c1 ?
PG9 Ab binder: 50*; rCAG binder: 5; Granule exo inh: -1; ABCB6 inh MLPCN: 98; PG9 bind confirm: 51*; PGV04 Ab binding: 75*

What do the screens show for `O=c1c2cc3c(nc2[nH]c(=S)n1-c1ccccc1)CCCC3`?
PG9 Ab binder: 22*; rCAG binder: 0; Granule exo inh: 1; ABCB6 inh MLPCN: 93; PG9 bind confirm: 31*; PGV04 Ab binding: 34*

What do the screens show for `Cc1ccc(-c2noc(-c3cccs3)n2)cc1`?
PG9 Ab binder: 8.8*; rCAG binder: -1; Granule exo inh: 2; ABCB6 inh MLPCN: 98; PG9 bind confirm: 26*; PGV04 Ab binding: 28*

How did O=[N+]([O-])c1ccc(NN=Cc2ccccc2)nc1 do in these assays?
PG9 Ab binder: 1; rCAG binder: 4; Granule exo inh: -4; ABCB6 inh MLPCN: 97

Results for COc1ccc2c(c1)CNC2CS(=O)(=O)NCc1ccc(F)cc1 (configuration not stated) ?
rCAG binder: 11

Results for COc1cccc(CO[C@H]2C=C[C@@H](c3ccccc3)O[C@@H]2CO)c1 ?
rCAG binder: 5

Results for Cc1cccc(CS(=O)(=O)c2ncc(Cl)c(C(=O)NCc3ccccc3)n2)c1 ?
PG9 Ab binder: 2; rCAG binder: -4; Granule exo inh: 35; ABCB6 inh MLPCN: 97

Screening results (PubChem)
